Reference: article PMC7862700, “An all-to-all approach to the identification of sequence-specific readers for epigenetic DNA modifications on cytosine”

What was measured:
Experiment in all cases: DAPPL (digital affinity profiling via proximity ligation, sequencing); 10 mM Tris-HCl pH 7.5, 50 mM NaCl, 1 mM DTT, 4% glycerol, room temperature, 30 min; GST-TFs on glutathione beads, 16-mer random dsDNA library, 0.1% formaldehyde crosslink after washing; high values mean tight binding
Conditions in all cases: protein: recombinant; tags: N-terminal GST; dsDNA, one strand shown
FLI1 = biological target: T1, FLI1 (Homo sapiens, UniProt Q01543 1-452)
T1 sequence: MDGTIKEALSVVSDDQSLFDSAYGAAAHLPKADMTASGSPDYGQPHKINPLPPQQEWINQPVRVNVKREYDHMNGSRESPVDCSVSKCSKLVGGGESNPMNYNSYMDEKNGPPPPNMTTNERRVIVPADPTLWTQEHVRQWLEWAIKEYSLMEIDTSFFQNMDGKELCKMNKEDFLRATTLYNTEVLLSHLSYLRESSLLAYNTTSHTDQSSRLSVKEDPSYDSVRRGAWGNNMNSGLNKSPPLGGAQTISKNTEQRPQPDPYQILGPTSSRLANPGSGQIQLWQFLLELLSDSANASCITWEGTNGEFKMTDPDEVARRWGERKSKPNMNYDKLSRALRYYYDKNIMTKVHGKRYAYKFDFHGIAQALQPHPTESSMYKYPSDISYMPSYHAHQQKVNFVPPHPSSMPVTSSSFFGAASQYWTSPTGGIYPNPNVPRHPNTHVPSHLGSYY
Outline: (§1)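 Pools were built from human transcription factors expressed in yeast as GST fusions, captured on glutathione beads and DNA-barcoded, along with a tag-only sample. Incubation with 200 nmole of a 16-mer random double-stranded DNA library lasted 30 min at room temperature in Tris/NaCl/DTT/glycerol buffer, and was followed by washing, 0.1% formaldehyde crosslinking, proximity ligation, PCR amplification and Illumina NextSeq500 sequencing. Binding signal is the quotient of each hexamer's read frequency for a factor and its frequency for the tag-only sample.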

ELK1 = biological target: T2, ELK1 (Homo sapiens, UniProt P19419 1-428)
T2 sequence: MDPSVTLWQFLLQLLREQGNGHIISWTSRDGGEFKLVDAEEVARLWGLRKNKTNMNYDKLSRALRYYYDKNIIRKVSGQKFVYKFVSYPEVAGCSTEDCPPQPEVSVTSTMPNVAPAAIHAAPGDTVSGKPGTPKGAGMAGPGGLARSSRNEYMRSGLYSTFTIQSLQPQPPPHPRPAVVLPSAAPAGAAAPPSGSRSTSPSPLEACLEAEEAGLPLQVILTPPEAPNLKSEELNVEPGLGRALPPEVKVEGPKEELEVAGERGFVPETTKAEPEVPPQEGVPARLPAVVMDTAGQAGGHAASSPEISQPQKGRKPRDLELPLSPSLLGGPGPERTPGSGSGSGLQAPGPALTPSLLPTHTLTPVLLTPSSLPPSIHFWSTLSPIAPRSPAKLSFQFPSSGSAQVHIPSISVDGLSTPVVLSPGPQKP
Outline: as §1

GABPA = biological target: T3, GABPA (Homo sapiens, UniProt Q06546 1-454)
T3 sequence: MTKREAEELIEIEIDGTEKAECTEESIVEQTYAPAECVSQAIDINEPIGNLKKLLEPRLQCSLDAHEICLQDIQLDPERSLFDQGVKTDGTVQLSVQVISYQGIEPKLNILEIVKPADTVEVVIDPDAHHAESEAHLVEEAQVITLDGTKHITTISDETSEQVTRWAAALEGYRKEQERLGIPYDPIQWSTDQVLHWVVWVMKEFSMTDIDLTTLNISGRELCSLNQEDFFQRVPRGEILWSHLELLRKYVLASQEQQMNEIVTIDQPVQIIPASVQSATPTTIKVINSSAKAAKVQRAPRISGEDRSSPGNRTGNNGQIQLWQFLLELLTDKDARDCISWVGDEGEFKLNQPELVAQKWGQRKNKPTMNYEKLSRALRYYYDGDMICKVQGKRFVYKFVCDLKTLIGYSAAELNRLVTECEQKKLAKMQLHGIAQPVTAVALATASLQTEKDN
Outline: as §1

ERG = biological target: T4, ERG (Homo sapiens, UniProt P11308 1-479)
T4 sequence: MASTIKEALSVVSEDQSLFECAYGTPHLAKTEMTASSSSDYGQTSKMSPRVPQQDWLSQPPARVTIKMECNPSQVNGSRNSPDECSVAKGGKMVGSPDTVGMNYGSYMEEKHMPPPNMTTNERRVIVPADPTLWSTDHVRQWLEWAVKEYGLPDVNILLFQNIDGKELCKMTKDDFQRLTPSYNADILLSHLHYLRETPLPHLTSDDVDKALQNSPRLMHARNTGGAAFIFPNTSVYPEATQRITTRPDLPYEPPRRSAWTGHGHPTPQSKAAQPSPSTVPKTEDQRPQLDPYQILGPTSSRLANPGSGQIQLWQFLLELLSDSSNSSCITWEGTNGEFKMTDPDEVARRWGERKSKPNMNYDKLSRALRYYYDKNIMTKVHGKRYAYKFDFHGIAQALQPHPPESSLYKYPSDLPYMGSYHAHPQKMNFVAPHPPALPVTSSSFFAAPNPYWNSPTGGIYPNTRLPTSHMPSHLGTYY
Outline: as §1

ELF1 = ELF1 (Homo sapiens, UniProt P32519 1-619)
Outline: as §1

EHF = biological target: T5, EHF (Homo sapiens, UniProt Q9NZC4 1-300)
T5 sequence: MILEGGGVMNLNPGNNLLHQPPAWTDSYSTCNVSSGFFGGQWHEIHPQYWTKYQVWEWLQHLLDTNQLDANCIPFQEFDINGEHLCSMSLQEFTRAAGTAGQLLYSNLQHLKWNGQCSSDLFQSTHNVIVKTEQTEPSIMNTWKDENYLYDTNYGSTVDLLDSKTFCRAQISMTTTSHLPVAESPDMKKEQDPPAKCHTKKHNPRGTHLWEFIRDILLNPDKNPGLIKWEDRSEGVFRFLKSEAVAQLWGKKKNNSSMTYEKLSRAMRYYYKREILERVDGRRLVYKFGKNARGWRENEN
Outline: as §1

SPI1 = SPI1 (Homo sapiens, UniProt P17947 1-270)
Outline: as §1

SPIB = SPIB (Homo sapiens, UniProt Q01892 1-262)
Outline: as §1

ELK3 = biological target: T6, ELK3 (Homo sapiens, UniProt P41970 1-407)
T6 sequence: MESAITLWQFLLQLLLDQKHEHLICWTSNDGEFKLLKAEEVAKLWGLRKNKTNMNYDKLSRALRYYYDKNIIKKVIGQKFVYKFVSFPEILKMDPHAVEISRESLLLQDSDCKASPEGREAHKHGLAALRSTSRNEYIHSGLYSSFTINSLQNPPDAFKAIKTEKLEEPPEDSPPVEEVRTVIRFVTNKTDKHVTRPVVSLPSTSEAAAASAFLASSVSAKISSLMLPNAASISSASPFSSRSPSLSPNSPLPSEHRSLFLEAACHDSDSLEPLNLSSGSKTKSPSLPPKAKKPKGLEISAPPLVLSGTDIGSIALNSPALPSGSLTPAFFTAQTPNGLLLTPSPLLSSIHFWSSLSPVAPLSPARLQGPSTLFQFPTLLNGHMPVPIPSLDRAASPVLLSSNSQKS
Outline: as §1

FEV = biological target: T7, FEV (Homo sapiens, UniProt Q99581 1-238)
T7 sequence: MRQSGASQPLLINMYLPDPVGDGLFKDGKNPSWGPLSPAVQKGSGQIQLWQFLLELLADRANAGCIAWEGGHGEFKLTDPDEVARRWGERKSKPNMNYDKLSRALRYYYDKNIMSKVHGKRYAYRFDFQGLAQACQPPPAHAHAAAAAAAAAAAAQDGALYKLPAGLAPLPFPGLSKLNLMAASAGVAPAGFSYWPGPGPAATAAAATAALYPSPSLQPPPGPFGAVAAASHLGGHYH
Outline: as §1

ETV5 = ETV5 (Homo sapiens, UniProt P41161 1-510)
Outline: as §1

SPIC = biological target: T8, SPIC (Homo sapiens, UniProt Q8N5J4 1-248)
T8 sequence: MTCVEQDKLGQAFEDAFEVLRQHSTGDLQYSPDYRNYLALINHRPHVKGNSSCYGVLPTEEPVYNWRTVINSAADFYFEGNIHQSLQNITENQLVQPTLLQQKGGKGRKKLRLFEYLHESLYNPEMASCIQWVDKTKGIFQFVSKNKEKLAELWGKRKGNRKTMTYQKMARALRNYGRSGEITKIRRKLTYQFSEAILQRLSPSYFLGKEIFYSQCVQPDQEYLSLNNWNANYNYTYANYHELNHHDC
Outline: as §1

ELF4 = ELF4 (Homo sapiens, UniProt Q99607 1-663)
Outline: as §1

ELK4 = biological target: T9, ELK4 (Homo sapiens, UniProt P28324-2 1-405)
T9 sequence: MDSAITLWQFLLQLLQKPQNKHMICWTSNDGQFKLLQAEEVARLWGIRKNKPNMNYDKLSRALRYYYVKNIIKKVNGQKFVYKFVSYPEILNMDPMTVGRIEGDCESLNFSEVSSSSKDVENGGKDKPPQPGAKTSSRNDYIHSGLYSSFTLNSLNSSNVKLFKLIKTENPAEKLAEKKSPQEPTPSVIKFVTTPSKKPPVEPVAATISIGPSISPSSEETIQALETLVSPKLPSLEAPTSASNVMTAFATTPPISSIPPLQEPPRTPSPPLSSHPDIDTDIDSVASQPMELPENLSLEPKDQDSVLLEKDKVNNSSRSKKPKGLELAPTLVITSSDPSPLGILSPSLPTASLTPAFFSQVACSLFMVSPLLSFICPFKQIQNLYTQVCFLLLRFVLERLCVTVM
Outline: as §1

ETV2 = biological target: T10, ETV2 (Homo sapiens, UniProt O00321 1-342)
T10 sequence: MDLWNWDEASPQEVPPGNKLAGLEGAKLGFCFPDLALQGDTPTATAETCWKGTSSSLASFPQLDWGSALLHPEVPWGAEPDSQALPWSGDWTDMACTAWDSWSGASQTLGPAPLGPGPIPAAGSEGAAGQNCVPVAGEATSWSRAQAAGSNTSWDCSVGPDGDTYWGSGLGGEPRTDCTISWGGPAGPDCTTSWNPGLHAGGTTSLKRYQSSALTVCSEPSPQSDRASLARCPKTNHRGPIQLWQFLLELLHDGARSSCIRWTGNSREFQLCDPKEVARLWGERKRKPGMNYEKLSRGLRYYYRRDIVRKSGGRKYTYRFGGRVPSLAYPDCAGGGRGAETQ
Outline: as §1

ELF3 = biological target: T11, ELF3 (Homo sapiens, UniProt P78545 1-371)
T11 sequence: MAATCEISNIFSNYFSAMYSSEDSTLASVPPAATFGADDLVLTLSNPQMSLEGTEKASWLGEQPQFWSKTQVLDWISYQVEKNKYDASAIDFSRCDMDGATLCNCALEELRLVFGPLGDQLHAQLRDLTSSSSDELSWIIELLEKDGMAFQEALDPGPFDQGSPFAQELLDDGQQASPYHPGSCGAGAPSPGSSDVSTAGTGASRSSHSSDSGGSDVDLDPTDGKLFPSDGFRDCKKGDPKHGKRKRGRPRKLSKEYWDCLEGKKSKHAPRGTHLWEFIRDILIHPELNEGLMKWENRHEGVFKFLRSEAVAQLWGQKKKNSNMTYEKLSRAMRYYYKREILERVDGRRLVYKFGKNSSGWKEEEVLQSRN
Outline: as §1

ETV1 = ETV1 (Homo sapiens, UniProt P50549 1-477)
Outline: as §1

Chain of ELF1 (P32519 whole entry): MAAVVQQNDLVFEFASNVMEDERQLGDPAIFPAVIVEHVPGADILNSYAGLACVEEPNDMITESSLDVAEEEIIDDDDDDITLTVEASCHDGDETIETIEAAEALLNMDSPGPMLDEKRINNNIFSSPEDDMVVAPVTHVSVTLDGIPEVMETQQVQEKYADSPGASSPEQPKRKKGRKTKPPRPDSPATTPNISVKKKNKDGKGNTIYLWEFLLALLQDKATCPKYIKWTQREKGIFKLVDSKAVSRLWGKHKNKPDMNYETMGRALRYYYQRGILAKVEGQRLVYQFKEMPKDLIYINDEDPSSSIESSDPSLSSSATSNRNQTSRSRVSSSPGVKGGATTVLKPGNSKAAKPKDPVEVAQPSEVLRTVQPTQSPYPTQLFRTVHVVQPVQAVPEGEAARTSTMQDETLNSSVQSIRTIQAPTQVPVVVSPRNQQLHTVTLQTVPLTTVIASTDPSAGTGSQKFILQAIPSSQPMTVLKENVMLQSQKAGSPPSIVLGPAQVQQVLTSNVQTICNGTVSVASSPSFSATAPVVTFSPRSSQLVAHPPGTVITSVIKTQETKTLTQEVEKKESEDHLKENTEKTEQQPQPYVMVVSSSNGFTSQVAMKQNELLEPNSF
Chain of ETV5 (P41161 whole entry): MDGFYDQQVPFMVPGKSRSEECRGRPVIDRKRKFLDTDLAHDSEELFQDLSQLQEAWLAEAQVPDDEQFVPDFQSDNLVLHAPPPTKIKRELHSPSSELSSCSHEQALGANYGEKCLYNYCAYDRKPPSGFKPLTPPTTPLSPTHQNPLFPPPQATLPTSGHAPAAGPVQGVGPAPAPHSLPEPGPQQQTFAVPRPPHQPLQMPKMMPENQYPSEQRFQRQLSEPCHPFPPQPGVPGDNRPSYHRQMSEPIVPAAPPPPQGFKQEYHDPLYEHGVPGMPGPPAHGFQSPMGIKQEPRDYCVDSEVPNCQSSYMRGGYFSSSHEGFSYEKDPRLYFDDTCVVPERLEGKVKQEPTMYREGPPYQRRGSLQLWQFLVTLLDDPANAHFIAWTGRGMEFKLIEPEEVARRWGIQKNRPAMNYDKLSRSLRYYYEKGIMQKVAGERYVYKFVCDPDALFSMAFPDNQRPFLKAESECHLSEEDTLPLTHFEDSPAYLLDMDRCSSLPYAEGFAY
Chain of SPIB (Q01892 whole entry): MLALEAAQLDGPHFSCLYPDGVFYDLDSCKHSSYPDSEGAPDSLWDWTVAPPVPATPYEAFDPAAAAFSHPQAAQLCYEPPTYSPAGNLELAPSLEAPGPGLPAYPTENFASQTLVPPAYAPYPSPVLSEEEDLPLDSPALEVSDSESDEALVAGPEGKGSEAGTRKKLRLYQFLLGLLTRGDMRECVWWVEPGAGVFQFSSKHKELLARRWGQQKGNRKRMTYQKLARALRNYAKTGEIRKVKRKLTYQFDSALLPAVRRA
Chain of ELF4 (Q99607 whole entry): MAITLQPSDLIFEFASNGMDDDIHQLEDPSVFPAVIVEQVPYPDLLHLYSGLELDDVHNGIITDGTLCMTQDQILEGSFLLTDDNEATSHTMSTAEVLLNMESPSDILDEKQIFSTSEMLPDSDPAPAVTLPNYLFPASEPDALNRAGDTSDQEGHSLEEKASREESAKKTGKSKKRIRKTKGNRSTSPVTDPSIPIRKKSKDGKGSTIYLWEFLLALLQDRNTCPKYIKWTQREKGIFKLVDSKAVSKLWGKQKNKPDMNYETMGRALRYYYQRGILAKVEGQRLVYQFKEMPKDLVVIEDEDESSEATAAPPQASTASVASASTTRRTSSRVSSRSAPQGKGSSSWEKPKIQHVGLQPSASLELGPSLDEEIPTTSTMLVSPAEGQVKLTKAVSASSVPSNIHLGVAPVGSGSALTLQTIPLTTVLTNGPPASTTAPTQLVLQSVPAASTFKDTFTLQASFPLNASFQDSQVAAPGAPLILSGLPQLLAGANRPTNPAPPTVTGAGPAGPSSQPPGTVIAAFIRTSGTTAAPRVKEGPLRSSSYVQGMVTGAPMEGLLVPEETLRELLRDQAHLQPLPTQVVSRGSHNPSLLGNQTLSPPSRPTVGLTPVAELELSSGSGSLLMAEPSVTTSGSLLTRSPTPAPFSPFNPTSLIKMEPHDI
Chain of ETV1 (P50549 whole entry): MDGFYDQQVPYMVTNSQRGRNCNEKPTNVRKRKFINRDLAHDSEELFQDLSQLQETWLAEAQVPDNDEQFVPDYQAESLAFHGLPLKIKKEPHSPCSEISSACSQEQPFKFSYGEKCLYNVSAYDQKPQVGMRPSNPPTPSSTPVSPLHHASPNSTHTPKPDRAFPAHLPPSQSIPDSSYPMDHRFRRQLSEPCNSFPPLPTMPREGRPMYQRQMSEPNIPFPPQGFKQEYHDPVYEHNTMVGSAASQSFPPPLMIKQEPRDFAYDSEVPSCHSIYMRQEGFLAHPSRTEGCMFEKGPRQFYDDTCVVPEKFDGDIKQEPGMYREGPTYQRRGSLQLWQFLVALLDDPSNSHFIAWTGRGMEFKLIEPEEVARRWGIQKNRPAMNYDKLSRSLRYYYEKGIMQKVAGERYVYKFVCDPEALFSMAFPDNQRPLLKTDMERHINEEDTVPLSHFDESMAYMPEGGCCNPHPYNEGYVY

Sequence	binding signal (FLI1)	binding signal (ELK1)	binding signal (GABPA)	binding signal (ERG)	binding signal (ELF1)	binding signal (EHF)	binding signal (SPI1)	binding signal (SPIB)	binding signal (ELK3)	binding signal (FEV)	binding signal (ETV5)	binding signal (SPIC)	binding signal (ELF4)	binding signal (ELK4)	binding signal (ETV2)	binding signal (ELF3)	binding signal (ETV1)
ACCGGA	2.87 fold enrichment (6-mer frequency, TF over GST control)	3.55 fold enrichment (6-mer frequency, TF over GST control)	2.66 fold enrichment (6-mer frequency, TF over GST control)	3.94 fold enrichment (6-mer frequency, TF over GST control)	2.87 fold enrichment (6-mer frequency, TF over GST control)	3.2 fold enrichment (6-mer frequency, TF over GST control)	3.17 fold enrichment (6-mer frequency, TF over GST control)	3.16 fold enrichment (6-mer frequency, TF over GST control)	3.55 fold enrichment (6-mer frequency, TF over GST control)	6.19 fold enrichment (6-mer frequency, TF over GST control)	3.33 fold enrichment (6-mer frequency, TF over GST control)	2.63 fold enrichment (6-mer frequency, TF over GST control)	2.78 fold enrichment (6-mer frequency, TF over GST control)	2.4 fold enrichment (6-mer frequency, TF over GST control)	3.02 fold enrichment (6-mer frequency, TF over GST control)	3.15 fold enrichment (6-mer frequency, TF over GST control)	3.45 fold enrichment (6-mer frequency, TF over GST control)
GTACAC	1.18 fold enrichment (6-mer frequency, TF over GST control)	1.31 fold enrichment (6-mer frequency, TF over GST control)	1.18 fold enrichment (6-mer frequency, TF over GST control)	1.29 fold enrichment (6-mer frequency, TF over GST control)	1.17 fold enrichment (6-mer frequency, TF over GST control)	1.14 fold enrichment (6-mer frequency, TF over GST control)	1.18 fold enrichment (6-mer frequency, TF over GST control)	1.18 fold enrichment (6-mer frequency, TF over GST control)	1.23 fold enrichment (6-mer frequency, TF over GST control)	1.2 fold enrichment (6-mer frequency, TF over GST control)	1.27 fold enrichment (6-mer frequency, TF over GST control)	1.33 fold enrichment (6-mer frequency, TF over GST control)	1.29 fold enrichment (6-mer frequency, TF over GST control)	1.23 fold enrichment (6-mer frequency, TF over GST control)	1.17 fold enrichment (6-mer frequency, TF over GST control)	1.26 fold enrichment (6-mer frequency, TF over GST control)	1.2 fold enrichment (6-mer frequency, TF over GST control)
